In PubChem BioAssay:
“And” between values parts separate entries of the source, which are not always exact repeats. Equal entries are not always repeated. For some assays here: Potency and affinity values are given separately. The source made the active and inactive calls.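 The calls were made as follows, unless noted: active = normalized viability below 100% at a tested concentration; inactive = the rest.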

How the values were obtained:
[1] = blockers of polyQ-driven CASP3 activation – cell-based (AID 1583); conditions: polyglutamine-induced caspase-3 activation, cell assay; stronger effect = higher value;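 tested at 10 µM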
[2] = yeast 75Q aggregation reduction – 75Q-TubU reporter (AID 1593); conditions: Yeast 75Q polyglutamine aggregation reporter
[3] = restoration of touch response, mutant HTT neurons – whole organism, C. elegans mechanosensory neurons, N-terminal huntingtin (AID 1599); conditions: C. elegans polyQ-huntingtin mechanosensory neurons, stronger effect = higher value
[4] = blockers of cytochrome c efflux from mitochondria – biochemical, purified mitochondria (AID 1603); conditions: stronger effect = lower value;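 also: mouse liver mitochondria challenged with calcium chloride; signal normalized to the plate average as 100%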
[5] = polyglutamine aggregate formation blockers (AID 1604); conditions: polyglutamine-induced protein aggregation inhibition assay; stronger effect = higher value; tested at 2.5 µM
[6] = glutamate transport activators, MN-1 cells, MN-1 cell line (AID 1612); conditions: MN-1 motor neuron cells, stronger effect = higher value;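 also: tested at 1 µM final; 0% = mean of DMSO vehicle wells on each plate; positive means more glutamate uptake than control and negative means less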
[7] = GFP-Q80 aggregate reduction, neuronal-like cells, cell-based, NGF-treated PC12, GFPQ80 (AID 1614); conditions: PC12 NGF-treated GFP-polyQ80 inclusion reduction;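 also: lower means fewer inclusions and 0 means no inclusions at all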
[8] = 75Q-TubH aggregate inhibition, S. cerevisiae, yeast (AID 1616); conditions: S. cerevisiae 75Q-TubH polyglutamine aggregation suppression; stronger effect = higher value
[9] = compounds altering circadian rhythm period length – cell-based, LOPAC library, luminescence reporter (AID 2774; call rule not given here;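 also: values are relative to mean of DMSO wells on each plate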); conditions: circadian reporter cells, at 7 µM, actives lie on both sides
[10] = P. berghei load reduction in hepatocytes – cell-based, HepG2, luciferase luminescence, HepG2 viability, primary screen (AID 624349; in the data active = parasite load remaining mostly below about 12%, no sharp cut-off; inactive = mostly above about 10%;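 also: 100% = mean of DMSO negative control wells on the same plate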); conditions: P. berghei liver stage in HepG2, luciferase luminescence, concentration not given here; parasite load remaining: stronger effect = lower value; viability: measured here: HepG2 viability without parasites
[11] = test system: Hepatitis C virus NS3 helicase; test: blockers of NS3h binding to ssDNA – biochemical, fluorescence polarization, LOPAC1280 library, primary screen (AID 687035; in the data active = inhibition above about 37%); conditions: Purified HCV NS3 helicase, Cy5-dT15 ssDNA binding fluorescence polarization; stronger effect = higher value; concentration not given here
[12] = target: 6-phosphogluconate dehydrogenase, decarboxylating (Homo sapiens) (UniProt P52209); test: inhibition of human phosphogluconate dehydrogenase – biochemical, recombinant enzyme, NADPH absorbance, primary screen (AID 1159550;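 active = at least 20% inhibition of 6-phosphogluconate dehydrogenase activity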); conditions: recombinant 6PGD, NADPH absorbance 341 nm; at 10 µM; stronger effect = higher value
[13] = EMT-state selective cytotoxicity in co-culture – imaging, PC-3E GFP, TEM4-18 mCherry, primary screen (AID 1345086;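 active = compounds killing one labelled cell type while sparing the other, by normalised counts and ratio limits, not self-fluorescent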;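 as to all read-outs here: cells exposed to compound for 72 h before imaging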;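 as to red/green cell ratio (normalised): normalised mesenchymal count divided by normalised epithelial count so high means epithelial killing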); conditions: PC-3E GFP / TEM4-18 mCherry co-culture, imaging cell counts, at 1 µM; for red/green cell ratio (normalised): actives lie on both sides, counts scaled to control wells, 1 = unselective
[14] = viability loss with induced miR-34 in A549 – imaging, A549 dox-inducible miR-34, nuclei and caspase counts, primary screen (AID 1347080;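 active = compounds whose cell count with miR-34 switched on is under 0.7 times the count with it off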); conditions: A549 miR-34 inducible, Hoechst nuclei count, 48 h
[15] = blockers of cellular phospholipid synthesis – cell-based, LOPAC library, screen 4, primary screen (AID 1347384; call rule not given here); conditions: animal cells, phospholipid biosynthesis inhibition screen; at 10 µM
[16] = target: Mitogen-activated protein kinase 7 (Homo sapiens) (UniProt Q13164); test: Gal4-ERK5 driven luciferase induction – cell-based, HTS, primary screen (AID 1508626;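 active = luciferase signal above three times the same-plate solvent-only control wells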;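 also: luciferase driven by Gal4-ERK5 fusion binding five Gal4 sites before minimal TATA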); conditions: HeLa Gal4-ERK5 transactivation, 18 h, at 5 µM, stronger effect = higher value
[17] = galactose survival enhancers in mitochondrial complex I cybrids – cell-based, galactose medium, ATP luminescence, primary screen (AID 1645843;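 active = z-score of at least 1.8 in each of two replicates, scored against plate mean and spread of sample wells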;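 also: positive z means more ATP and so rescue of galactose-driven cybrid death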); conditions: complex I mutant cybrid cells, 72 h, stronger effect = higher value
[18] = MELAS cybrid and Rieske KO viability enhancers – cell-based, MELAS cybrids, Rieske KO mouse fibroblasts, CellTiter-Glo, primary screen (AID 1508586); conditions: low glucose;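 also: z relative to plate mean and SD of compound and empty wells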
[19] = drug combination growth inhibition, ovarian cancer – cell-based, oncology-focused library, rucaparib conditional, profiling panel (AID 1508598); conditions: patient-derived ovarian cancer cells, CellTiter-Glo viability, 144 h, stronger effect = lower value
[20] = target: NAD(+) hydrolase SARM1 (Homo sapiens) (UniProt Q6SZW1); test: blocking NAD cleavage by SARM1 SAM-TIR – cell lysate, NAD-Glo luminescence (AID 1508614;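 active = compound whose remaining NAD level is above about 45 nM, limit read from the data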;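 also: higher remaining NAD means stronger inhibition of SARM1 NADase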); conditions: SAM-TIR HEK293T lysate NADase, at 1 µM, stronger effect = higher value
[21] = measured here: epithelial PC-3E GFP cell survival
[22] = measured here: mesenchymal TEM4-18 mCherry cell survival

Chain of 6-phosphogluconate dehydrogenase, decarboxylating (Homo sapiens) (P52209 whole entry, looked up): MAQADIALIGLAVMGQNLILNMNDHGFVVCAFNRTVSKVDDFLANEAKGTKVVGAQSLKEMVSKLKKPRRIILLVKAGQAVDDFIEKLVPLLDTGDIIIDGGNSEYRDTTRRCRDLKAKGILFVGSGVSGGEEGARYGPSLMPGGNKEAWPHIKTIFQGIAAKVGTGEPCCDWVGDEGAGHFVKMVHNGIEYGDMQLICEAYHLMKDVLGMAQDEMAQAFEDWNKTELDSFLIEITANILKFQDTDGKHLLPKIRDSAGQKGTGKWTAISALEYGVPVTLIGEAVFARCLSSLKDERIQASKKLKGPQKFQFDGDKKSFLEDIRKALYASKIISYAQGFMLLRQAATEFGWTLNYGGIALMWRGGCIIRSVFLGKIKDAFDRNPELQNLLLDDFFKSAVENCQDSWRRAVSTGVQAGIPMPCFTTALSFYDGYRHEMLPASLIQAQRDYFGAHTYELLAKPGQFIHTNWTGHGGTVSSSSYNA
Chain of Mitogen-activated protein kinase 7 (Homo sapiens) (Q13164 whole entry, looked up, the tested form may be a part): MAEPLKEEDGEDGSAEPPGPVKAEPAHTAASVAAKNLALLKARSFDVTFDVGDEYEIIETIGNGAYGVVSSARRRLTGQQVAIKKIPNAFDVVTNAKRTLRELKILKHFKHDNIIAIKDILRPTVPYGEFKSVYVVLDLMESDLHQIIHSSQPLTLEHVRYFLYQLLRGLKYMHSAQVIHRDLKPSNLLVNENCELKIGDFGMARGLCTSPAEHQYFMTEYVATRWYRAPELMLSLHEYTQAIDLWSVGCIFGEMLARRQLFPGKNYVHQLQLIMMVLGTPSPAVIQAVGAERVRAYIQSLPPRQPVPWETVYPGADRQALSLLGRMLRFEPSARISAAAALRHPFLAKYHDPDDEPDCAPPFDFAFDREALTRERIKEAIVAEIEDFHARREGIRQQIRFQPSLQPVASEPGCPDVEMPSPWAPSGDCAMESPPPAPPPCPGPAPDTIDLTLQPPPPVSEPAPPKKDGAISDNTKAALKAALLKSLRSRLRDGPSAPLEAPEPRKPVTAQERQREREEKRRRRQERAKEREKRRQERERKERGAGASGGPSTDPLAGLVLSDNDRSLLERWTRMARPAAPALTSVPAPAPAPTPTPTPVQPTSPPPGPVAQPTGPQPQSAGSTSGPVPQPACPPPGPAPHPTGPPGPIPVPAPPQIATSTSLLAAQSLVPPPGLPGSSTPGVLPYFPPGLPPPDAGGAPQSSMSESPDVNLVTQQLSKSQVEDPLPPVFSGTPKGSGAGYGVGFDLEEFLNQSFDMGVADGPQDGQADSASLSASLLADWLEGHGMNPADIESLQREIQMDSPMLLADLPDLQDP
Chain of NAD(+) hydrolase SARM1 (Homo sapiens) (Q6SZW1 whole entry, looked up): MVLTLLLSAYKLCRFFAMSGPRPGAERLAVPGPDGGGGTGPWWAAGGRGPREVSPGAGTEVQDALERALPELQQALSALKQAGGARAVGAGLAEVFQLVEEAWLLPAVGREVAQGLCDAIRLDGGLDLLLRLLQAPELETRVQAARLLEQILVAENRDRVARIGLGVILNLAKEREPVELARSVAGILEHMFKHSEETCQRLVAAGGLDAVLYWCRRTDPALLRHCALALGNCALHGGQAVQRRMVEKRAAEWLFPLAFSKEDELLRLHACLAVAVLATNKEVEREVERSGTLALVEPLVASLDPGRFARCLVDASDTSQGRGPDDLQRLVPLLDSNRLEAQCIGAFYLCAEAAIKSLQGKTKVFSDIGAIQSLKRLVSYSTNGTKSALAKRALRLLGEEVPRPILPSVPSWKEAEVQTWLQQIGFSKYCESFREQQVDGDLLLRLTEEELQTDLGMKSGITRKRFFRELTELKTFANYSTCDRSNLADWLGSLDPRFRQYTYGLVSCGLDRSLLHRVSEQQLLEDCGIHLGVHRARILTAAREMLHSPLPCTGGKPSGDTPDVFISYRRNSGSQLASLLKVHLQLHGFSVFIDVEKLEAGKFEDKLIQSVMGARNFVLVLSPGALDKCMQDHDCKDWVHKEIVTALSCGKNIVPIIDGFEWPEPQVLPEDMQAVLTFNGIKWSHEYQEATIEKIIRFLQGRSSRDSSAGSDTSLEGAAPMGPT

O=C(O)c1cccnc1C(=O)O
inhibition [1]: -5.39%
score [2]: 1.95
rescue above control [3]: 5.37
cytochrome c release ratio [4]: 1.17
inhibition of aggregation [5]: 58.6%
glutamate uptake change [6]: -5.4%
inclusion score [7]: 2
aggregation suppression score [8]: 1.12
period change [9]: -0.235 h (inactive)
parasite load remaining [10]: 83.9% (inactive)
viability [10]: 75.4%
inhibition [11]: -2% (inactive)
inhibition [12]: 2.35% (inactive)
red/green cell ratio (normalised) [13]: 0.71 (inactive)
normalised cell number [13, 21]: 1.39
normalised cell number [13, 22]: 0.99
fold change ([14]; stronger effect = lower value, cell number ratio, induced over uninduced): 0.98 (inactive) and 0.953 (inactive)
fold change ([14]; measured here: relative caspase fold change +Dox/-Dox): 1.66 and 1.07
cell count ([14]; measured here: total cells with miR-34 induction, stronger effect = lower value): 9820 and 8590
cell count ([14]; measured here: total cells without miR-34 induction): 10000 and 9010
outcome [15]: inactive
luciferase signal [16]: 84 AU (inactive)
z-score [17]: 0.32 (inactive) and -0.225 (inactive)

CC1NC(=O)NC1=O (stereo not given)
inhibition [12]: -12% (inactive)
red/green cell ratio (normalised) [13]: 0.85 (inactive)
normalised cell number [13, 21]: 0.94
normalised cell number [13, 22]: 0.79

COc1c(C)c2c(c(O)c1C/C=C(\C)CCC(=O)O)C(=O)OC2
inhibition [1]: -14.6%
score [2]: 0.55
rescue above control [3]: 6.21
cytochrome c release ratio [4]: 1.22
inhibition of aggregation [5]: 35%
glutamate uptake change [6]: -2.33%
inclusion score [7]: 1
aggregation suppression score [8]: 0.18
inhibition [12]: -6.15% (inactive)
red/green cell ratio (normalised) [13]: 0.6 (active)
normalised cell number [13, 21]: 0.58
normalised cell number [13, 22]: 0.35
z-score ([18]; MELAS cybrid survival, CellTiter-Glo 48 h, stronger effect = higher value): -0.0503
z-score ([18]; Rieske KO mouse fibroblast survival, CellTiter-Glo 72 h): 2.98
viability ([19]; at 0.000305 µM, OCI-C5x cells, with rucaparib 10 µM, 100% = cells with rucaparib alone): 117% (inactive)
viability ([19]; at 0.000305 µM, OCI-C5x cells, without rucaparib): 124% (inactive)
viability ([19]; at 0.000305 µM, OCI-P5x cells, with rucaparib 20 µM, 100% = cells with rucaparib alone): 87.8% (active)
viability ([19]; at 0.000305 µM, OCI-P5x cells, without rucaparib): 96% (active)
viability ([19]; at 0.00122 µM, OCI-C5x cells, with rucaparib 10 µM, 100% = cells with rucaparib alone): 121% (inactive)
viability ([19]; at 0.00122 µM, OCI-C5x cells, without rucaparib): 126% (inactive)
viability ([19]; at 0.00122 µM, OCI-P5x cells, with rucaparib 20 µM, 100% = cells with rucaparib alone): 90.6% (active)
viability ([19]; at 0.00122 µM, OCI-P5x cells, without rucaparib): 103% (inactive)
viability ([19]; at 0.00488 µM, OCI-C5x cells, with rucaparib 10 µM, 100% = cells with rucaparib alone): 129% (inactive)
viability ([19]; at 0.00488 µM, OCI-C5x cells, without rucaparib): 128% (inactive)
viability ([19]; at 0.00488 µM, OCI-P5x cells, with rucaparib 20 µM, 100% = cells with rucaparib alone): 96.9% (active)
viability ([19]; at 0.00488 µM, OCI-P5x cells, without rucaparib): 109% (inactive)
viability ([19]; at 0.0195 µM, OCI-C5x cells, with rucaparib 10 µM, 100% = cells with rucaparib alone): 121% (inactive)
viability ([19]; at 0.0195 µM, OCI-C5x cells, without rucaparib): 129% (inactive)
viability ([19]; at 0.0195 µM, OCI-P5x cells, with rucaparib 20 µM, 100% = cells with rucaparib alone): 95.2% (active)
viability ([19]; at 0.0195 µM, OCI-P5x cells, without rucaparib): 112% (inactive)
viability ([19]; at 0.0781 µM, OCI-C5x cells, with rucaparib 10 µM, 100% = cells with rucaparib alone): 166% (inactive)
viability ([19]; at 0.0781 µM, OCI-C5x cells, without rucaparib): 162% (inactive)
viability ([19]; at 0.0781 µM, OCI-P5x cells, with rucaparib 20 µM, 100% = cells with rucaparib alone): 97.4% (active)
viability ([19]; at 0.0781 µM, OCI-P5x cells, without rucaparib): 97% (active)
viability ([19]; at 0.313 µM, OCI-C5x cells, with rucaparib 10 µM, 100% = cells with rucaparib alone): 180% (inactive)
viability ([19]; at 0.313 µM, OCI-C5x cells, without rucaparib): 189% (inactive)
viability ([19]; at 0.313 µM, OCI-P5x cells, with rucaparib 20 µM, 100% = cells with rucaparib alone): 85.4% (active)
viability ([19]; at 0.313 µM, OCI-P5x cells, without rucaparib): 62.1% (active)
viability ([19]; at 1.25 µM, OCI-C5x cells, with rucaparib 10 µM, 100% = cells with rucaparib alone): 128% (inactive)
viability ([19]; at 1.25 µM, OCI-C5x cells, without rucaparib): 117% (inactive)
viability ([19]; at 1.25 µM, OCI-P5x cells, with rucaparib 20 µM, 100% = cells with rucaparib alone): 70% (active)
viability ([19]; at 1.25 µM, OCI-P5x cells, without rucaparib): 40.7% (active)
viability ([19]; at 5 µM, OCI-C5x cells, with rucaparib 10 µM, 100% = cells with rucaparib alone): 73.1% (active)
viability ([19]; at 5 µM, OCI-C5x cells, without rucaparib): 56.4% (active)
viability ([19]; at 5 µM, OCI-P5x cells, with rucaparib 20 µM, 100% = cells with rucaparib alone): 46.2% (active)
viability ([19]; at 5 µM, OCI-P5x cells, without rucaparib): 30.7% (active)
remaining NAD [20]: 10 nM (inactive)
luciferase signal [16]: 48 AU (inactive)
z-score [17]: 1.33 (inactive) and 1.68 (inactive)

CC(C)=CCCC1(C)C=Cc2c(O)c3c(c(CC=C(C)C)c2O1)OC12C(=CCCC1C(C)(C)O[C@@]2(C/C=C(\C)C(=O)O)C(=O)O)C3=O (stereo not given in full)
inhibition [12]: 0.371% (inactive)
red/green cell ratio (normalised) [13]: 0.93 (inactive)
normalised cell number [13, 21]: 1.16
normalised cell number [13, 22]: 1.08
